Screens: PubChem BioAssay, National Center for Advancing Translational Sciences (NCATS)
Only some compounds are listed: those with a hit (about 10% of all), similar ones and a draw of the others.
CtBP-E1A blk: qHTS Assay for Inhibitors of the CtBP/E1A Interaction; CtBP / adenovirus E1A interaction (AlphaScreen); AlphaScreen GST-E1A/His-CtBP binding, 1536-well; hits give low values; activity change, % (concentration not given with the values); 340,000 tested, 0.49% active; in the data active means activity change below about -65%; inconclusive means mostly about -30% to -63%; further: on the % scale 0 is the no-effect control and ±100 the full control effect
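AlphaScreen with 125 nM GST-E1A and 125 nM His-CtBP (5X stocks) in Tris pH 8.0, 300 mM NaCl, BSA, Tween 20, TCEP. Compounds preincubated 2 h at 37 deg C, then glutathione donor/nickel acceptor beads added for 1 h at 37 deg C in dark.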
HP1b chromo inh: HTS for Inhibitors of HP1-beta Chromodomain Interactions with Methylated Histone Tails. 390,000 tested, 0.56% active. AID 540317, 2011. AlphaScreen HP1-beta / biotin-H3K9me3 peptide binding. Potency, µM (titrated, usually from 114 µM), inactives show at the top dose activity change, negative = inhibition, usual class: inhibitors; further: potency means the concentration at half of the fitted maximal effect; nearly all actives have a fitted effect of over 70% in size
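HP1-beta protein (50 nM final) preincubated 30 min at room temperature with biotinylated H3(1-18)K9me3 peptide (50 nM) in PBS pH 7.4, 0.01% Tween-20, then compound added for 30 min. AlphaScreen streptavidin donor/nickel chelate acceptor beads (10 ug/mL final), 30 min dark, luminescence read.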
BAZ2B inh: qHTS Assay for Inhibitors of BAZ2B | Potency, µM (top dose mostly 114 µM), for inactives: top-dose activity change, negative = inhibition, actives largely listed as inhibitors | AID 504333, 2011 | Bromodomain adjacent to zinc finger domain protein 2B (Homo sapiens), Q9UIF8 | AlphaScreen BAZ2B-H3K14Ac peptide displacement | 360,000 tested, 4.4% active; further: potency means the concentration at half of the fitted maximal effect; on the % scale 0 is the no-effect control and ±100 the full control effect; nearly all actives have a fitted effect of over 60% in size
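BAZ2B 50 nM plus b-H3(5-23)K14Ac 50 nM, PBS pH 7.4/0.01% Tween-20, 30 min RT; compound added (max 110 uM), 30 min RT; streptavidin donor/Ni-chelate acceptor beads 10 ug/mL final, 20 min dark; AlphaScreen read.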
Six1-Eya2 inh: qHTS Assay for Inhibitors of the Six1/Eya2 Interaction; activity change, % (concentration not given with the values); Homeobox protein SIX1 (Homo sapiens) + Protein phosphatase EYA2 (Homo sapiens), …; AlphaScreen GST-Six1/His-Eya2 binding, biochemical; hits give low values; AID 651725, 2012; 360,000 tested, 0.56% active; in the data active means activity change below about -65%; inconclusive means mostly about -30% to -63%; further: on the % scale 0 is the no-effect control and ±100 the full control effect
Target sequence (O00167 whole entry, looked up): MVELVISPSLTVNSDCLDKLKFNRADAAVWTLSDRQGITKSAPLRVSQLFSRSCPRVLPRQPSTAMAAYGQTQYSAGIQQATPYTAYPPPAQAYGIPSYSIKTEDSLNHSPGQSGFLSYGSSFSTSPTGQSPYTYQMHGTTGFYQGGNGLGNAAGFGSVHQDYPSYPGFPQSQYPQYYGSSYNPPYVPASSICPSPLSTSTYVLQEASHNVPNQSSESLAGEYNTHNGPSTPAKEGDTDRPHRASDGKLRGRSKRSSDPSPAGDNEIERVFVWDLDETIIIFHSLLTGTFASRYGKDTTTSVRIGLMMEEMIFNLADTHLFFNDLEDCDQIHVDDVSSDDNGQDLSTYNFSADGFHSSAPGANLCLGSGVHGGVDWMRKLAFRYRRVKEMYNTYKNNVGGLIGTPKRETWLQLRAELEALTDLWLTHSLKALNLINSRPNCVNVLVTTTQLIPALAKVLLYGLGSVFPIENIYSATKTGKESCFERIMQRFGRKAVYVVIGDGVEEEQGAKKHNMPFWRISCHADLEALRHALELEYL
Target sequence (Q15475 whole entry, looked up): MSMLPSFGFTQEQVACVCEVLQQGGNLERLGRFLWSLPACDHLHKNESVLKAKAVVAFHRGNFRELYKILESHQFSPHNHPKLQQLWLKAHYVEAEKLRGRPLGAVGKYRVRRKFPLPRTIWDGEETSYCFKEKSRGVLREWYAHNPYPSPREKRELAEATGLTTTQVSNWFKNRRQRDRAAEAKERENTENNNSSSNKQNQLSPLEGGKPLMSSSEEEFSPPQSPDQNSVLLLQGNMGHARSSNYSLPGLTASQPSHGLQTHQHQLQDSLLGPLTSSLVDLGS
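GST-Six1 + His-Eya2 (5X stock: 250/500 nM); Tris pH 8.0, 300 mM NaCl, 0.05% BSA, 0.02% Tween 20; GSH donor/Ni acceptor beads; 1 h 37 °C dark; AlphaScreen readout.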
G9a block: qHTS Assay for Inhibitors of Histone Lysine Methyltransferase G9a; G9a H3K9 monomethylation, AlphaScreen, 2 h; Histone-lysine N-methyltransferase EHMT2 (Homo sapiens), Q96KQ7; 350,000 tested, 8.8% active; Potency, µM (titrated, usually from 102 µM), inactives show at the highest dose activity, negative = inhibition, actives largely listed as inhibitors; further: potency means the concentration at half of the fitted maximal effect; on the % scale 0 is the no-effect control and ±100 the full control effect; nearly all actives have a fitted effect of over 75% in size
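Quantitative HTS format: methyltransferase activity on a biotin-tagged H3K9 peptide is measured by AlphaScreen, using a rabbit anti-monomethyl-H3K9 antibody with streptavidin donor and anti-IgG acceptor beads. Final levels are 20 nM enzyme, 500 nM peptide, 20 uM SAM; 2 h RT.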
JMJD2A Tudor inh: qHTS Assay for Inhibitors of JMJD2A-Tudor Domain. 390,000 tested, 4.4% active. AlphaScreen JMJD2A-Tudor / H3K4me3 peptide binding. AID 504339, 2011. Potency, µM (top dose mostly 114 µM), without a hit: at the highest dose activity change, negative = inhibition, usual class: inhibitors; further: potency means the concentration at half of the fitted maximal effect; on the % scale 0 is the no-effect control and ±100 the full control effect; nearly all actives have a fitted effect of over 50% in size
* hit, by the source's call; ? = inconclusive; . = not tested or not shown; ! = a repeat was not active; [ ] = another dose, or the depositor's remark. Unless noted, the call rests on the fitted dose curve; in most records, active means well fitted inhibition curve with a large enough effect; inconclusive means small, poorly fitted or top-dose-only effect; inactive means no such curve, though single readings can be large or run the other way.

SMILES | CtBP-E1A blk | HP1b chromo inh | BAZ2B inh | Six1-Eya2 inh | G9a block | JMJD2A Tudor inh
Cc1n[nH]c(C)c1NC(=O)CN1CCN(S(=O)(=O)c2ccc(C(F)(F)F)cc2)CC1 | 0 | ? | . | 3 | . | 4.5µM*
COC(=O)c1ccc(NC(=S)NC2c3ccccc3CC2O)cc1 (stereo not drawn) | -5 | -7% | 1% | 12 | 50µM* | -4%
CC(C)(C)c1ccc(OCCOCCn2c(-c3ccc(Cl)cc3)nc3ccccc3c2=O)cc1 | . | 37% | 9% | . | ? | 0%
COC(=O)c1cc(C(=O)OCC(=O)c2ccc3c(c2)NC(=O)CO3)cc([N+](=O)[O-])c1 | -5 | 17% | -6% | 2 | 50µM* | -17%
CN1CC(=O)NC1=NC(=O)c1cc(F)c(F)cc1Cl | -2 | 17% | ? | -2 | 32µM* | -24%
O=C(Cc1ccc(-n2c(=O)c3sccc3n(CC(=O)Nc3ccccc3F)c2=O)cc1)NCc1ccco1 | 3 | 31% | -8% | 1 | -28% | -3%
NC(=O)NC(=O)CC1S/C(=N/N=C2/NC(=O)CS2)NC1=O (stereo not drawn) | ? | 21% | 20µM* | -78* | 5µM* | 28µM*
O=C(Nc1ccc(Cl)cc1Cl)c1ccc(Br)o1 | 5 | -19% | -3% | -11 | 18% | -1%
O=C1CC(NCC2CCCO2)C(=O)N1c1ccc(Cl)cc1 (stereo not drawn) | . | 24% | -14% | 3 | 45µM* | -14%
Cc1nc2cccnc2n1-c1cccc(C(=O)N2CCN(c3cccc(Cl)c3)CC2)c1 | . | 47% | -17% | . | 9%[59 µM] | -6%
COc1ccc(NC(=O)CSc2nc3ccccc3n2CC(=O)N(C)C2CCCCC2)cc1 | . | 28% | -19% | . | -2%[12.7 µM] | -6%
Cc1cc(C)c(Cn2c(=O)n(CCCCC(=O)NCc3ccccc3Cl)c(=O)c3ccccc32)c(C)c1 | . | 16% | -6% | . | -42%[59 µM] | -3%
COc1cc(OC)cc(C(=O)n2cnnc2N)c1 | -14 | 35% | -32% | -6 | 45µM* | -6%
CCOC(=O)C(Sc1nn(C)c(=S)s1)C(C)=O (stereo not drawn) | 7 | 43% | -35% | -1 | 18µM* | -11%
Cc1cccc(CS(=O)(=O)c2ncc(Cl)c(C(=O)Nc3c(C)cccc3C)n2)c1 | -13 | 88% | -17% | -9 | 35µM* | -9%
CNc1cc(-c2cc(OC)ccc2OC)ncn1 | -3 | . | . | -4 | . | .
CCN(CC)c1ccc(NC(=O)CN2CCN(c3nc(C)cc(C)n3)CC2)cc1 | ? | ? | 35µM* | ? | ? | -18%[11.4 µM]
CC(=O)N1CCC2(CCCN(c3cccc(-c4ccccc4)c3)C2)CC1 | . | . | . | . | 0%[12.7 µM] | .
NCCC(O)(P(=O)(O)O)P(=O)(O)O | . | . | . | . | 33%[59 µM] | .
CC1([N+](=O)[O-])COC2(CCCCC2)OC1 | -8 | -18% | . | -10 | . | -1%
COc1ccc(Cl)cc1NC(=S)NCCc1c[nH]c2ccccc12 | -27 | -23% | 40µM* | -23 | ? | 50µM*
OCc1ccccc1CNCc1ccccc1 | 3 | 16% | 6% | 4 | 13%[59 µM] | -12%
CC(C)(O)C#Cc1ccc(CN2CCCC(CNC(=O)c3ccco3)C2)cc1 (stereo not drawn) | 0 | 9% | 18% | -1 | . | -15%
CC1C(=O)N2CCCc3cc(NC(=O)C(=O)NCCc4ccccc4)cc1c32 (stereo not drawn) | 0 | 15% | -29% | 2 | 0%[0.501 µM] | -18%
CC(C)NC(=O)c1ccc2c(=O)n(C3CCCC3)c(=S)[nH]c2c1 | 2 | 15% | 8% | 2 | 24%[59 µM] | -11%
SMILES | CtBP-E1A blk | HP1b chromo inh | BAZ2B inh | Six1-Eya2 inh | G9a block | JMJD2A Tudor inh
CN1CCN(CCCNC(=O)c2cnn(-c3ccccc3)c2-n2cccc2)CC1 | . | 5% | 2% | . | 2%[59 µM] | -26%
COc1ccc2c(c1)[nH]c1c(N3CCN(Cc4ccc5c(c4)OCO5)CC3)ncnc12 | -29 | -27% | 45µM* | ? | . | ?
Cc1ccc(O)c(N=Nc2nccs2)c1 | ? | ? | 10µM* | -71* | ? | 35µM*
Cc1ccccc1C(=O)NCC(=O)NNC(=S)NC(=O)c1ccccc1 | 1 | 22% | -4% | 4 | 1.1µM* | -6%[57.1 µM]
CCOc1ccccc1Nc1nnc(SCC(=O)Nc2cccc(S(=O)(=O)NC3=NCCCCC3)c2)s1 | -11 | 22% | -9% | -16 | 40µM* | -8%
COc1cc(NCCC(=O)c2cccs2)c(OC)cc1Cl | -1 | 56µM* | 40µM* | ? | 7.9µM* | 40µM*
CN1CCN(c2oc(-c3ccccc3)nc2S(=O)(=O)c2ccc(Br)cc2)CC1 | -19 | ? | 35µM* | -22 | . | 56µM*
CCOc1cc(Cl)c(S(=O)(=O)n2cc(C)nc2CC)cc1Cl | . | 15% | -21% | . | -5%[59 µM] | -2%
CCc1ccc(-c2[nH]nc3nc(-c4ccc(OC)cc4)cc(C(=O)NCCCOC)c23)cc1 | . | -17% | 0% | . | -14%[59 µM] | -5%
O=C(O)c1cccc(NC(=S)NC(=O)c2ccc(-c3ccc(Cl)cc3)o2)c1 | -7 | -25% | ? | -17 | 45µM* | ?
Nc1ccc(N2CCN(C(=O)c3ccco3)CC2)cc1 | -7 | -7% | ? | -12 | 20µM* | ?
Cc1cc2nc(C3CCCCC3)c(Cc3cccc(Cl)c3)n2c(C)c1Br | 5 | . | . | -1 | . | .
S=C(Nc1ccc(Oc2ccccc2)cc1)NC1CCCCCC1 | -17 | -10% | -1% | -15 | 45µM* | -12%
Cn1c(=O)c2c(nc(SCc3ccccc3F)n2C)n(C)c1=O | -25 | 31% | -6% | 13 | . | -11%
COCCNC(=O)COc1ccc(Nc2ccccc2)cc1 | -2 | 0% | ? | -2 | 50µM* | -21%
Cc1c(O)c(=O)n(-c2ccccc2)n1C | 4 | 16% | 30% | -2 | 8.9µM* | -8%
CCC(=O)Oc1c(Sc2ccc(Cl)cc2)c(C)nn1-c1ccccc1 | . | 30% | 1% | . | 2.8µM* | -22%
